Measured values taken from PubChem BioAssay AID720650 (Broad Institute, 2013).
A number with no mark means an inactive call. Activity calls are given as the source filed them. How the calls were made is not given here.

Assay: C difficile toxins, biochemical counterscreen, UDPG substrate absence, confirmatory dose response (AID 720650)

Row | Compound | AC50
1 | COc1cc(/C=N/N2C(=O)C3C4C=CC(CC4)C3C2=O)ccc1O (stereo unspecified) | inactive
2 | O=C(O)c1ccc(-c2ccc(O)c(F)c2)cc1 | 13.5 µM (active)
3 | COc1ccc(NS(=O)CCCc2ccccc2)cc1 (stereo unspecified) | inactive
4 | COc1cccc(C(=O)COC(=O)c2ccc(NC(=O)c3ccccc3)cc2)c1 | inactive
5 | COc1ccc2[nH]c3c(=O)n(CCCCC(=O)NCCN4CCCC4)c(=S)[nH]c3c2c1 | 18.5 µM (active)
6 | Cc1nn(C)cc1-c1n[nH]c(=S)n1-c1ccc(F)cc1 | inactive
7 | CCc1ccc(Nc2n[n+](-c3ccccc3)c(-c3ccc(OC)c(Br)c3)s2)cc1 | inactive
8 | CC(=O)N(c1ccccc1C)S(=O)(=O)c1ccc(Cl)cc1 | inactive
9 | Cc1ccc(S(=O)(=O)N2CCOCC2)cc1C(=O)NCCCN1CCCC1=O | inactive
10 | O=C(C[C@H]1CC[C@H]2[C@@H](COC[C@H](O)CN2C(=O)Nc2ccc(Cl)c(Cl)c2)O1)NCc1ccncc1 | inactive
11 | CCN(CC)C(=O)C1CCN(S(=O)(=O)c2c(C)noc2/C=C/c2cccc(C)c2)CC1 | inactive
12 | C[C@H](CO)N1C[C@H](C)[C@@H](CN(C)C(=O)Nc2ccc(C(F)(F)F)cc2)Oc2c(NS(=O)(=O)c3ccccc3)cccc2C1=O | > 39 µM
13 | COc1ccc(CCNC(=O)CCCn2nc(C)n3ccnc3c2=O)cc1OC | inactive
14 | COc1ccccc1Nc1nnc(SCc2cc(=O)n3ccsc3n2)s1 | > 39 µM
15 | CC(C)CN1CCN(CC#Cc2ccccc2)CC1CCO (stereo unspecified) | inactive
16 | CC(=O)Nc1ccc(Oc2nc(-c3ccccn3)nc3ccccc23)cc1 | 11 µM (active)
17 | Nc1ccc(C(=O)c2ccc3c(c2)OCCO3)cc1N | 11.9 µM (active)
18 | CC(C)CC(=O)N1CCN(Cc2ccc(Br)cc2)CC1 | inactive
19 | CC(C)(C)N1[C@@H](CC(=O)O)c2cc(C(F)(F)F)ccc2S1(=O)=O | inactive
20 | O=c1[nH]c(CN2CCOCC2)nc2cc(Cl)ccc12 | inactive
21 | COCC(=O)N1CC[C@@H]2[C@@H](CO)N(C)c3ccc(-c4ccccc4)cc3[C@@H]21 | 3.88 µM (active)
22 | CC(C)Cc1[nH]c(=O)c(C#N)c2c1CCC2 | inactive
23 | C=CCc1ccc(O)c(-c2ccc(O)c(CC=C)c2)c1 | > 39 µM

Row | Compound | AC50
24 | CCOC(=O)N1CCN(C(=S)NC(=O)c2ccc(F)c(F)c2)CC1 | inactive
25 | COc1ccccc1/C=C/c1onc(C)c1S(=O)(=O)N1CCC(C(=O)NC(C)C)CC1 | inactive
26 | CS(=O)(=O)N(CC(=O)Nc1ccc(S(=O)(=O)N2CCOCC2)cc1)c1ccccc1Br | inactive
27 | O=C(COC(=O)c1ccc(F)cc1F)c1ccc[nH]1 | inactive
28 | O=C1/C(=C/c2cccnc2)SC(=NCc2ccccc2)N1Cc1ccccc1 | inactive
29 | Cc1nc(-c2ccccn2)nc(SCC(=O)c2ccc(F)cc2)c1Cl | inactive
30 | COc1cc(/C=C/C(=O)OCC(=O)NCc2ccco2)ccc1O | inactive
31 | COc1ccc(Cl)cc1NC(=O)Cn1c(NCCO)nc2ccccc21 | inactive
32 | Cc1cccc(-n2c(=O)c3ccccc3n3c(=S)[nH]nc23)c1C | inactive
33 | COc1cccc(C(=O)OCC(=O)Nc2cc(C)on2)c1OC | inactive
34 | CCCCNS(=O)(=O)c1ccc(OCC(=O)OC)cc1 | inactive
35 | O=C(NCc1ccccc1)[C@@H]1CCCN1C(=O)[C@@H]1CCCN1C(=O)c1cccs1 | inactive
36 | COc1ccc(C2=NS(=O)(=O)N(C)C(C(=O)N(C)Cc3ccccc3)=C2)cc1OC | inactive
37 | O=C(NNc1ccc(-c2csnn2)cc1)c1ccccc1C(F)(F)F | 0.432 µM (active)
38 | Cc1cc(N/N=C/c2ccc(O)cc2)c2cccc(C)c2n1 | 16.3 µM (active)
39 | COCC#Cc1ccc2c(c1)O[C@H](CN(C)C(=O)CC1CC1)[C@@H](C)CN([C@H](C)CO)S2(=O)=O | inactive
40 | CCOC(=O)N1CCN=C1SCc1ccc(Cl)c(Cl)c1 | inactive
41 | O=C(NC(=S)NNS(=O)(=O)c1ccccc1)c1cccnc1 | inactive
42 | CC(Sc1nc2ccccc2n1C)C(=O)Nc1ccc(N2CCOCC2)cc1 (stereo unspecified) | inactive
43 | Cc1cc(C(=O)Nc2ncc(C)s2)c2ccccc2n1 | inactive
44 | CN1CCN(/N=C/c2c[nH]c3ccccc23)CC1 | > 39 µM
45 | CC(=O)Nc1cccc(NC(=O)c2ccc(Br)cc2)c1 | inactive
46 | COc1ccc(C2=NS(=O)(=O)N(C)C(C(=O)N3CCc4ccccc4C3)=C2)cc1OC | inactive
